According to PubChem BioAssay (NCATS):
A number with no mark means an inactive call.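 How the source made its calls, unless noted: active means compounds whose dose series gives a full or clear partial fitted curve of increased nuclear translocation; inconclusive means weak partial curve or effect only at the top dose; inactive means no dose-dependent translocation response.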 Results filed as inconclusive are left out.

test system: not listed separately; assay: Stat Signaling Pathway (AID 446; active means well fitted curve in either direction with a large enough effect, not every such curve was filed as active;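 further: ME-180 cervical cancer cells given 40 pM IL-6 alongside compound; SIE-controlled beta-lactamase reporter measured as 460/530 nm FRET emission ratio; on the % scale 0 is the no-effect control and ±100 the full control effect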); conditions: ME-180 (cervical carcinoma) SIE beta-lactamase reporter, IL-6 stimulated, 5 h; at 17.2 µM (top of the series) unless noted
Outline: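 Overnight-plated ME-180 cells bearing a STAT Inducible Element beta-lactamase reporter; 5 h co-exposure to compound and 40 pM IL-6; values normalized to 300 pM IL-6 and 125 nM JAK inhibitor controls.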

| SMILES | activity, negative = inhibition |
| --- | --- |
| CCC(C)Nc1nc(OC)nc(N(C)C#N)n1 (configuration not stated) | -0.957% |
| Cc1cc(C)c2c(N)c(C(=O)c3ccccc3)oc2n1 | -8.9% |
| CSc1nncc(=O)[nH]1 | -3.78% |
| COC(=O)c1sc(NC(=O)C(C)C)c(C(=O)OC)c1C | 1.94% |
| COc1ccc(/C(O)=C2/C(=O)C(=O)N(CCCN(C)C)C2c2ccco2)cc1Cl (configuration not stated) | 4.09% |
| COC(=O)c1ccccc1NC(=O)C1COc2ccccc2O1 (configuration not stated) | 2.58% |
| CC1(C)Cc2c(C#N)c(SCCC#N)nc(N3CCOCC3)c2CS1 | -3.44% |
| CCOCc1nc(N)[nH]c(=O)c1Cc1ccc(OC(C)C)cc1 | 9.73% |
| CCCCOc1ccc(C(=O)N2CCCC2C(=O)O)cc1 (configuration not stated) | 9.6% |
| CC(C)C(C(=O)Nc1ncn[nH]1)N1C(=O)c2ccccc2C1=O (configuration not stated) | -1.14% |
| CCOC(=O)NC(O)C(=O)c1cccs1 (configuration not stated) | 3.85% |
| CCCCOc1ccc(C(=O)Nn2cnnc2)cc1 | 8.41% |
| Nc1nc(NC(=O)c2cccs2)nn1-c1ccccc1 | -0.835% |
| CSc1nnc(C)c(=O)[nH]1 | 14.8% |
| COCCNc1ncnc2c1cnn2-c1ccc(Cl)cc1 | 2.93% |
| CC1CCN(c2ncnc3c2cnn3Cc2ccc(Cl)cc2)CC1 | -11.4% |
| Cn1c(N2CCN(c3ccccn3)CC2)nc2c1c(=O)n(Cc1ccccc1Cl)c(=O)n2C | -8.44% |
| CC1CN(c2oc(-c3ccccc3Cl)nc2C#N)CC(C)O1 (configuration not stated) | 9.86% |
| CCCCOC(=O)c1ccc(NC(=O)CSc2nncn2C)cc1 | 4.52% |
| COCCNc1oc(-c2ccc(C)cc2)nc1C#N | 0.279% |
| COc1ccc(Nc2nnc(C)c3ccccc23)cc1C(N)=O | -9.16% |
| COc1ccc(N2C(=O)C3C(C2=O)C2C=CC3C23CC3)c(OC)c1 (configuration not stated) | 0.0769% |

target: Glucocorticoid receptor (Homo sapiens) (UniProt P04150); assay: GR-GFP Redistribution (AID 450); conditions: U2OS GR-GFP nuclear translocation, laser cytometry, 2 h; series mostly up to 20.6 µM; further: potency means the concentration at half of the fitted maximal effect
Sequence (P04150 whole entry, looked up): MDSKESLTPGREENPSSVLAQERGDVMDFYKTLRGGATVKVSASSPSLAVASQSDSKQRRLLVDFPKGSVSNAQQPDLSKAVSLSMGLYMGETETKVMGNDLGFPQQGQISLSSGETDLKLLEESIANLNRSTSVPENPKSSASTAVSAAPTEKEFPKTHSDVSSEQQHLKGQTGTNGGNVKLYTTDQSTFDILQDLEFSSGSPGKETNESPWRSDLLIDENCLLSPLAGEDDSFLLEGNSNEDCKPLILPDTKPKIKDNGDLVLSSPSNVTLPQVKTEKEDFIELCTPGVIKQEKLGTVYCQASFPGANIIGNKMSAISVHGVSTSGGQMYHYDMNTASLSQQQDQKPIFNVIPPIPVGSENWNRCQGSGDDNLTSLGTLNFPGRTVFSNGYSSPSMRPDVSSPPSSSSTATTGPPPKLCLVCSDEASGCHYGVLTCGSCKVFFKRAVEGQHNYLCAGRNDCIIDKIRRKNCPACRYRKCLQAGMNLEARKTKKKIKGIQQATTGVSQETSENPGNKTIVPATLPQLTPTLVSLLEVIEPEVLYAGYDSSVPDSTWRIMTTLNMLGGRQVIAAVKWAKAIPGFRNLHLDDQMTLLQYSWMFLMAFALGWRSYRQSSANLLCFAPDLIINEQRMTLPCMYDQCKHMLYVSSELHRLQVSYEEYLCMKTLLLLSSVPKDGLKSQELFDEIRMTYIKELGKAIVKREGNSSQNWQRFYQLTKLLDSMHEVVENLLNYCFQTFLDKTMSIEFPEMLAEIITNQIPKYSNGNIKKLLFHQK

| SMILES | Potency |
| --- | --- |
| CC(C)Cc1[nH]c(=O)c(C#N)c2c1CCCC2 | > 20.6 µM |
| CCCCCC1CC(CC#CCN2CCOCC2)C(=O)O1 (configuration not stated) | > 20.6 µM |
| Cn1c(=O)c2c(nc(NCc3ccco3)n2CCc2ccccc2)n(C)c1=O | > 20.6 µM |
| Cc1cc2c(c(=O)n1Cc1cccnc1)C(c1ccccc1)C(C#N)=C(N)O2 (configuration not stated) | > 20.6 µM |
| Cc1cc(C)n(-c2ncnc3sc(C)c(C)c23)n1 | > 20.6 µM |
| CC12CN3CC(C)(CN(C1)C3c1ccc(Cl)cc1Cl)C2O (configuration not stated) | > 20.6 µM |
| Cc1nnc2n(-c3ccccc3)c(=O)c3c4c(sc3n12)CCCC4 | > 20.6 µM |
| CCCn1nc(Oc2nc(SC)nc(N(C)C)n2)ccc1=O | > 20.6 µM |
| COc1ccc2nc(SCC(=O)O)nc(C)c2c1 | > 20.6 µM |
| c1ccc(OCc2nn3c(-c4ccco4)nnc3s2)cc1 | > 20.6 µM |
| CC(O)(C#CCN1CCOCC1)c1ccccc1 (configuration not stated) | > 20.6 µM |
| CCCCOc1ccccc1P(=O)(O)CP(=O)(c1ccccc1)c1ccccc1 | > 20.6 µM |
| CN(C)c1ccc(C=NCCC2(O)CCOC(C)(C)C2)cc1 (configuration not stated) | > 20.6 µM |
| COc1ccc(OC)c(C2C(C#N)=C(N)Oc3cc(C)[nH]c(=O)c32)c1 (configuration not stated) | > 20.6 µM |
| Clc1ccc2nc(CSc3nc4ccccc4o3)cn2c1 | > 20.6 µM |
| S=c1[nH]nc(-c2ccco2)n1C1CCCCC1 | > 20.6 µM |
| COc1cccc(OC)c1C(=O)Nc1nc2ccc(S(C)(=O)=O)cc2s1 | > 20.6 µM |
| CCC(C)Nc1nc(OC)nc(N(C)C#N)n1 (configuration not stated) | > 20.6 µM |
| Cc1cc(C)c2c(N)c(C(=O)c3ccccc3)oc2n1 | > 20.6 µM |
| CSc1nncc(=O)[nH]1 | > 20.6 µM |
| COC(=O)c1sc(NC(=O)C(C)C)c(C(=O)OC)c1C | > 20.6 µM |
| COc1ccc(/C(O)=C2/C(=O)C(=O)N(CCCN(C)C)C2c2ccco2)cc1Cl (configuration not stated) | > 20.6 µM |
| COC(=O)c1ccccc1NC(=O)C1COc2ccccc2O1 (configuration not stated) | > 20.6 µM |
| CC1(C)Cc2c(C#N)c(SCCC#N)nc(N3CCOCC3)c2CS1 | > 20.6 µM |
| CCOCc1nc(N)[nH]c(=O)c1Cc1ccc(OC(C)C)cc1 | > 20.6 µM |
